High-throughput results: PubChem BioAssay, several laboratories
Mdm2-MdmX inh = human Mdm2/MdmX binding inhibition; SaOS-2 split-luciferase Mdm2/MdmX complementation, luminescence; 330,000 tested, 3% active; inhibition, % at 8 µM; O15151+Q00987;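 active = inhibition of at least 50% at 8 µM in the primary screen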
Beta apoptosis = beta cell apoptosis inhibition. protection from apoptosis, % (concentration not given with the values). 300,000 tested, 0.8% active. INS-1E cytokine-induced death, ATP luminescence, 48 h; percent of positive-control rescue, neutral wells zero;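 active = Every replicate reaches about 75%, or at least half do and their mean reaches it too, limit read from the data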;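 note: higher means more ATP so stronger rescue from cytokine killing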
CSC inhib = blocks cancer stem cells; cancer stem cell-like cells viability, luminescence; inhibition, % at 7.5 µM; 300,000 tested, 1.1% active; AID 2717; in the data active = inhibition above about 75%; tested in HMLE shEcad cells
NR3A LBD binder = modulators (binders) of human NR3A ligand-binding domain; NR3A LBD differential scanning fluorimetry, Tm shift; 0% = protein alone, 100% = glycine-bound protein; AID 1259313; 340,000 tested, 2.5% active; Tm shift relative to glycine control, % at 25 µM;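 active = melting temperature shift of at least 10% of the positive control shift, at one fixed dose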
Gli-Sufu block = antagonists of Gli-Sufu signaling. Sufu-KO-LIGHT fibroblasts, Gli luciferase reporter luminescence. inhibition, % at 5 µM. 340,000 tested, 0.74% active;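 active = inhibition above about 55%, limit read from the data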
MPTP inh = permeability transition pore inhibition; isolated mouse mitochondria, Ca2+ swelling absorbance, 30 min; inhibition, % at 10 µM; 360,000 tested, 1.4% active; AID 602449;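 active = inhibition of 50% or more, scaled per plate between neutral and stimulator controls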
A number is an active result; i = inactive; ? = inconclusive; nt = no result given; ! = a repeat was not active. The list is not random: actives were taken first. Their share in the collection is about 6.6%.

SMILES	Mdm2-MdmX inh	Beta apoptosis	CSC inhib	NR3A LBD binder	Gli-Sufu block	MPTP inh
c1ccc2c(Cn3nnc4ccccc43)cccc2c1	i	nt	nt	11	i	i
CC1(C)Cc2nc(NCCCO)c(C#N)cc2CO1	i	i	i	15.8	i	i
CCN(CC)c1ccc(/C=N/Nc2nn[nH]n2)cc1	i	i	i	i	i	i
COc1ccccc1NC(=O)c1cc2c(CO)cnc(C)c2oc1=Nc1ccccc1	i	i	i	i	i	i
COc1ccc2c(C)nc(Nc3nc(C)c(C)c(=O)[nH]3)nc2c1	i	i	105.9	i	i	i
O=C(/C=C/c1ccccc1)NC(NC(=S)Nc1ccc(C(=O)O)cc1)C(Cl)(Cl)Cl (stereo unspecified)	i	i	i	13	i	i
C#CCNCCS(=O)(=O)N(Cc1ccc(Br)cc1)[C@@H](C)C(=O)O	i	nt	nt	i	i	i
CCCOC(=O)/C(C(N)=NCc1ccccc1)=C(\O)OCCC	i	109	i	i	i	i
CC(C)(C)c1ccc(OCC(=O)N2CCN(C=O)CC2)cc1	i	i	i	18	i	i
Cc1ccc(NC(=O)COC(=O)Cc2c[nH]c3ccccc23)cc1F	i	nt	nt	14	i	i
Cc1sc2ncnc(N/N=C/c3ccccc3O)c2c1C	nt	85.5	104.8	i	nt	i
CC(C)(C)N(Cc1ccccc1)C(=O)COC(=O)C1CC(=O)N(Cc2ccccc2)C1 (stereo unspecified)	nt	nt	nt	i	i	i
COc1cccc(CN(C)C(=O)CN2C(=O)NC(c3ccccc3)(c3ccccc3)C2=O)c1OC	i	i	nt	i	i	i
O=C(Nc1ccc2[nH]c(=S)sc2c1)c1ccccc1	i	i	i	21	i	i
COCc1cc(CN(C)C(=O)c2oc3c(F)cccc3c2C)[nH]n1	i	i	i	i	i	i
Cc1cc([N+](=O)[O-])ccc1NC(=O)c1cc2ccccc2o1	i	i	i	i	i	i
CCCCN(C=O)c1c(CC)nc2ccc(C(=O)N3CCN(S(=O)(=O)CC)CC3)cn12	nt	nt	nt	nt	nt	i
NC(=O)c1ccc2nc(NC(=O)c3ccc(N)cc3)sc2c1	i	nt	nt	13.9	i	i
OCCNCc1cc(Br)ccc1OCc1ccccc1	i	i	i	13	i	i
CCCCC(=O)N(C)c1c(C)nc2ccc(C(=O)NCCOc3ccc(OC)cc3)cn12	nt	nt	nt	nt	nt	i
CC1CCN(S(=O)(=O)N2CCC(C(=O)NCc3cccnc3)CC2)CC1	i	i	i	i	i	i
CCN(CC)c1ncnc2c1ncn2[C@H]1CN(Cc2cc(OC)c(OC)c(OC)c2)C[C@@H](CO)O1	nt	nt	nt	nt	nt	i
CCN(CC)CCNC(=O)c1ccc(Cl)c(S(=O)(=O)Nc2ccc(Cl)cc2)c1	i	nt	i	21!	i	i
O=C1NC[C@@H](CCCCN2C[C@H](Cc3ccc(O)cc3)N(CC3CCCCC3)C(=O)C2=O)N(CCC2CCCCC2)C1=O	nt	nt	nt	nt	nt	i
C[C@@H]1CN([C@H](C)CO)C(=O)c2cc(NC(=O)C3CCCCC3)ccc2O[C@@H]1CN(C)Cc1ccc(C(F)(F)F)cc1	i	i	i	i	i	i
SMILES	Mdm2-MdmX inh	Beta apoptosis	CSC inhib	NR3A LBD binder	Gli-Sufu block	MPTP inh
CCOC(=O)CN(C)C(=O)C1CCCN1C(=O)OC(C)(C)C (stereo unspecified)	i	i	i	i	i	i
COc1ccc(NS(=O)(=O)c2ccc3c(c2)oc(=O)n3C)c(OC)c1	i	i	i	i	i	i
Cc1ccc(S(=O)(=O)N(C)C[C@@H]2Oc3ncc(C#CCC(C)C)cc3C(=O)N([C@H](C)CO)C[C@H]2C)cc1	nt	nt	nt	nt	nt	i
O=C(Nc1cccc(Cl)c1)Nc1ccc2nccnc2c1	i	i	i	35	i	i
COc1ccc(Nc2nc3ccccc3c(=O)s2)c(OC)c1	i	i	i	i	i	i
CN1CCN(C2CCN(Cc3ccc(O)c4ncccc34)CC2)CC1	i	i	i	i	i	i
CN1/C(=C\C(=O)c2cccc([N+](=O)[O-])c2)Sc2ccccc21	i	i	i	12.4	i	i
COc1ccc(-c2cc(C(=O)Nc3cc(C)nn3-c3ccccc3)no2)cc1	i	i	i	i	i	i
COc1ccc(CCCC(=O)N/N=C/c2cccc(OC)c2O)cc1C	i	i	113	i	i	i
CCOC(=O)c1ccc(NC(=O)Oc2ccccc2)cc1	i	i	i	34	i	i
Cc1cc(NC(=O)Nc2cccc(Cl)c2)n(-c2ccccn2)n1	i	i	i	33	i	i
CCOc1ccc(Nc2cc(C)c3ccccc3n2)cc1	i	i	i	22	i	i
Cc1nc2ccccn2c1C(=O)/C=C/c1ccc(F)cc1	i	i	i	13	i	i
O=C(COc1ncnc2ccc(Br)cc12)NCc1ccco1	i	i	i	i	i	i
Cc1c(/C=N\NC(=O)c2c[nH]c3ccccc23)cnn1C	i	i	nt	i	i	i
O=C(COc1ccccc1)Nc1nc(-c2ccncc2)cs1	i	i	i	i	i	i
CN(CC(=O)Nc1cccc(F)c1)C(=O)c1cn(-c2ccccc2)nc1-c1cccs1	i	i	i	23	i	i
COc1ccc(OC)c(NC(=O)COC(=O)[C@H](Cc2ccccc2)NC(=O)c2ccco2)c1	i	i	i	i	i	i
Cc1ccc2cccc(Oc3ncnc4scc(-c5ccc(Cl)cc5)c34)c2n1	i	i	i	11	i	i
COc1ccc(-c2nc(SC(CC(=O)NCCN3CCOCC3)c3cccs3)n[nH]2)cc1 (stereo unspecified)	i	i	i	i	i	i
O=C(Nc1ccc(C(=O)NN2C(=O)c3ccccc3C2=O)cc1)c1ccccc1	i	i	i	24	i	i
O=C(COC(=O)c1ccc(N2CCCC2=O)cc1)c1ccccc1	i	i	i	i	i	i
COc1cc(SC)ccc1C(=O)Nc1ccc2c(c1)OCCO2	i	i	i	14	i	i
Cc1cc(-c2ccc(C)c(S(=O)(=O)N3CCN(c4ccccn4)CC3)c2)on1	i	i	i	i	i	i
O=C1NN(c2cccc(Br)c2)C(=O)/C1=C\c1ccccc1	i	i	109	i	i	i
SMILES	Mdm2-MdmX inh	Beta apoptosis	CSC inhib	NR3A LBD binder	Gli-Sufu block	MPTP inh
Cn1c(SCC(=O)Nc2cccc(C(=O)O)c2)nnc1-c1cc2cc(Br)ccc2o1	i	nt	i	i	i	i
CC(C)/C=C/CN1CCCC(N2CCN(c3cccc(Cl)c3)CC2)C1 (stereo unspecified)	i	i	i	i	i	i
Cc1cccc([C@@H]2[C@@H]3C(=O)N(Cc4ccccc4)C(=O)[C@@H]3[C@]3(Cc4ccccc4)C(=O)N(c4ccccc4)C(=O)N23)c1	i	i	i	i	i	i
COc1ccc(C2CC(c3ccccc3)=NN2C(=O)CN2N=NC3C(=O)N(c4cccc(F)c4)C(=O)C32)cc1 (stereo unspecified)	i	i	i	i	i	i
CCCCOP(=O)(c1ccc(N(C)C)cc1)C(Nc1ccccc1)c1ccccc1 (stereo unspecified)	i	i	i	13.0	i	i
O=c1oc2ccccc2c(O)c1Cc1cc(Cl)c2cccnc2c1O	i	i	?	i	i	i
O=C(N/N=C/c1c[nH]c2ccccc12)C1COc2ccccc2O1 (stereo unspecified)	i	i	i	28.1	i	i
COc1cccc(/C=N/Nc2c(Cl)cncc2Cl)c1O	i	i	i	35.4	i	i
NC(=O)c1ccsc1NC(=O)COC(=O)Cc1cccc2ccccc12	i	i	i	24	i	i
Cc1cc(C)c(C)c(S(=O)(=O)N2CCN(c3ccc(O)cc3)CC2)c1C	i	i	85	i	i	i
